# Measured values as given in PubChem BioAssay.
# For some assays here: Potency and affinity values are given separately. The source made the active and inactive calls.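 Rule for the calls, unless noted: active = signal rise over 3 SD above mean of control wells given weak agonist, in both repeats and first screen; inactive = the rest.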
# Columns and labels:
# [1] = test system: TRPC4 beta (transient receptor potential cation channel C4), mouse; test: activators of mouse TRPC4 channel, confirmation, cell-based, Fluo4 calcium, HEK293 TRPC4beta/mu-opioid, duplicates, 10 µM (AID 2426;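 active = fluorescence ratio normalized to control raised more than 50% in primary screen plus both repeat runs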); conditions: Fluo4 calcium fluorescence, at 10 µM; hits give high values
# [2] = test system: transient receptor potential cation channel C4 beta (TRPC4), mouse; test: activators of mouse TRPC4 channel, confirmation, cell-based, second round, Fluo4, HEK293 TRPC4beta/mu-opioid, 1 µM (AID 2461;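 active = primary screen active and over 50% activation in each of two duplicate runs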); conditions: Fluo4 calcium fluorescence, at 1 µM; hits give high values
# [3] = test system: TRPC4 (transient receptor potential cation channel C4 beta), mouse; test: positive allosteric modulators of mouse TRPC4, confirmation, cell-based, second round, Fluo-4, HEK293 TRPC4beta/mu-opioid, 1 µM (AID 2554;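 active = primary screen hit whose fluorescence ratio, in both repeats, exceeds the weak agonist control mean by 3 SD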); conditions: DAMGO EC20, Fluo-4 calcium flux, at 1 µM; hits give high values
# [4] = test system: TRPC4 beta (transient receptor potential cation channel C4), mouse; test: positive allosteric modulators of mouse TRPC4, confirmation, cell-based, Fluo-4, HEK293 TRPC4beta/mu-opioid (AID 2555;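 active = primary screen hit whose calcium fluorescence ratio, in both repeats, exceeds the weak agonist control mean by 3 SD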); conditions: DAMGO EC20, Fluo-4 calcium flux, at 10 µM; hits give high values
# [5] = molecular target: Short transient receptor potential channel 4 (Mus musculus) (UniProt Q9QUQ5); test: inhibitors of mouse TRPC4 channel, confirmation, cell-based, Fluo4, HEK293 TRPC4beta/mu-opioid (AID 2636;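 active = calcium signal cut by more than 3 SD below the full-agonist control yet still positive, in both repeats and the earlier primary screen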); conditions: DAMGO, Fluo4 calcium flux, at 10 µM; hits give high values
# Short transient receptor potential channel 4 (Mus musculus), sequence (Q9QUQ5 whole entry, looked up): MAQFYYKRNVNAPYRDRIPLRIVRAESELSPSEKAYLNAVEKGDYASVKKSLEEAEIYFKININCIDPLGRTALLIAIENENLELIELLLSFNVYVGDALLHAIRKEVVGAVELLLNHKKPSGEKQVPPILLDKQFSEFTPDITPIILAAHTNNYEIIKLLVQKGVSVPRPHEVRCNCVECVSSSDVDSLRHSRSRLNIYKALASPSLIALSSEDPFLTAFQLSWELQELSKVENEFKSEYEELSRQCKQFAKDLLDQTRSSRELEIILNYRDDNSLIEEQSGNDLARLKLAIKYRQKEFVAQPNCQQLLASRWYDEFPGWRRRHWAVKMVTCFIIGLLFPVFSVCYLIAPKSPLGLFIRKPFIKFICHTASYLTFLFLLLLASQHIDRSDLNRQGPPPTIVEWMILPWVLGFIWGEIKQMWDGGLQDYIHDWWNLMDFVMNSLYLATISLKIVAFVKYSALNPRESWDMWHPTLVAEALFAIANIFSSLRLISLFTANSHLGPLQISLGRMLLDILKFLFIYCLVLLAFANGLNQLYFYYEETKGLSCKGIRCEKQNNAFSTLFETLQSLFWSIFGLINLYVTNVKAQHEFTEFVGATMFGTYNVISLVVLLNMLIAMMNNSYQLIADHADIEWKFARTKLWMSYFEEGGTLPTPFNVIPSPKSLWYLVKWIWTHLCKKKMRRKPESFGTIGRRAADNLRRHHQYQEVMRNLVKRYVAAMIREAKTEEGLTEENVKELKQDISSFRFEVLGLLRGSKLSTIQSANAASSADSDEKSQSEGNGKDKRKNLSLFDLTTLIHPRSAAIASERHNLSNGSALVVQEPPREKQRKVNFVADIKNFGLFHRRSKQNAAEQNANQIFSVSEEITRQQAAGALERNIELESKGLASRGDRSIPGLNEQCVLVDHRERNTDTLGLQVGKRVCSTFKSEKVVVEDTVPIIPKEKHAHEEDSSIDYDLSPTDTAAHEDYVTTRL
# [6] = molecular target: Short transient receptor potential channel 4 (Mus musculus) (UniProt Q9QUQ5); test: inhibitors of mouse TRPC4 channel, confirmation, cell-based, second round, Fluo4, HEK293 TRPC4beta/mu-opioid, 1 µM (AID 2637;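 active = calcium signal ratio cut to more than 3 SD under the fully stimulated control mean yet still positive, in both repeats and the primary screen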;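 for inhibition: percent of integrated ratio relative to wells lacking test compound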); conditions: Fluo4 calcium flux, DAMGO, at 1 µM; hits give high values
# [7] = molecular target: Short transient receptor potential channel 4 (Mus musculus) (UniProt Q9QUQ5); test: mouse TRPC4 channel activators, dose response, cell-based, HEK293 TRPC4/mu-opioid, Fluo-4 calcium (AID 434937;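 active = primary screen activator hit with a dose response curve and TRPC4 channel activation at any tested dose; inactive = no activation, no dose response, or not a primary hit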)
# [8] = molecular target: Short transient receptor potential channel 4 (Mus musculus) (UniProt Q9QUQ5); test: TRPC4 positive allosteric modulators, dose response, cell-based, HEK293 TRPC4/mu-opioid, Fluo-4 calcium, EC20 DAMGO (AID 434941;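 active = earlier screen potentiator hit that boosts the TRPC4 ion channel at some dose, with a dose response; inactive = no potentiation, no dose response, or not a prior hit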;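 note: calcium entry triggered by an EC20 dose of DAMGO at the co-expressed mu-opioid receptor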)
# [9] = molecular target: Short transient receptor potential channel 6 (Mus musculus) (UniProt Q61143); test: inhibition of mouse TRPC6 channel, confirmation, selectivity assay for TRPC4 inhibitor project, cell-based, HEK293, membrane potential dye, duplicate (AID 434948;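 active = active in primary screen and both duplicates, each dropping signal beyond three positive-control SD with fluorescence still positive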); conditions: HEK293 TRPC6, membrane potential dye fluorescence, at 10 µM, stimulated with maximal-effect acetylcholine; hits give high values
# Short transient receptor potential channel 6 (Mus musculus), sequence (Q61143 whole entry, looked up): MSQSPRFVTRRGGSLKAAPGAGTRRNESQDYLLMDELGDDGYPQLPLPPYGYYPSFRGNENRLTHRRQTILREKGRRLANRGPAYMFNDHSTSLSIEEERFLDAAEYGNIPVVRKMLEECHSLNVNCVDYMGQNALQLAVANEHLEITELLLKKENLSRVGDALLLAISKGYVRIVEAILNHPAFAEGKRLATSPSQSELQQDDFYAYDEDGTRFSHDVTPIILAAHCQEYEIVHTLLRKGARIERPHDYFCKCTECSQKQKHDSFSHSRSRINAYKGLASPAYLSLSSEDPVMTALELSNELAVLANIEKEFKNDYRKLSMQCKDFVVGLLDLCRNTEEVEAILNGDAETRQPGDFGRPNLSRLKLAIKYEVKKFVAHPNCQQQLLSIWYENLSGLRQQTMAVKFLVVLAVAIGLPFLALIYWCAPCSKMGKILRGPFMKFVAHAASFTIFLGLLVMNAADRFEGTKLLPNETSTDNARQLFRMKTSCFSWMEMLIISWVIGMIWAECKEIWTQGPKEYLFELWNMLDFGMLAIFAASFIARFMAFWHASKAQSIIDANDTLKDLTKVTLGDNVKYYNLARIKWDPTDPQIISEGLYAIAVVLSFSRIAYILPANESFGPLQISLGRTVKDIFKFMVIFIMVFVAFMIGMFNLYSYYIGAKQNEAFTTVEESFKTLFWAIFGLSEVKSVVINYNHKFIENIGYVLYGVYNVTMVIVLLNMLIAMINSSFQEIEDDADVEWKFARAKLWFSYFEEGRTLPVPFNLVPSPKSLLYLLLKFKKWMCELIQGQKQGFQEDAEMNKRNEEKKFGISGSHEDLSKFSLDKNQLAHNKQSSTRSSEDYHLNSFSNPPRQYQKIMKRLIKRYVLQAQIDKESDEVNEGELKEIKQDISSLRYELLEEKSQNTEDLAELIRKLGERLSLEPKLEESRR
# [10] = molecular target: Short transient receptor potential channel 6 (Mus musculus) (UniProt Q61143); test: activation of mouse TRPC6 channel, confirmation, selectivity assay for TRPC4 activator project, cell-based, HEK293, membrane potential dye, duplicate (AID 434950;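 active = membrane potential signal rise above negative control mean plus 3 SD in both duplicates, also active in the earlier TRPC4 screen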); conditions: HEK293 TRPC6, membrane potential fluorescence, at 10 µM; hits give high values
# [11] = molecular target: Short transient receptor potential channel 6 (Mus musculus) (UniProt Q61143); test: TRPC6 potentiation by TRPC4 potentiator hits, confirmation, selectivity assay for TRPC4 potentiator project, HEK293 cells, membrane potential dye, duplicate (AID 434952;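 active = compound raising the membrane signal above positive-control mean plus 3 SD in both repeats, and a primary screen hit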); conditions: HEK293 TRPC6, membrane potential dye fluorescence, at 10 µM, maximal acetylcholine added after compound; hits give high values
# [12] = molecular target: Short transient receptor potential channel 4 (Mus musculus) (UniProt Q9QUQ5); test: calcium flux activators in TRPC4/5HT1a cells, counter-screen for TRPC4 activator project, cell-based, second counter screen, HEK293 TRPC4/5HT1a, Fluo-4 (AID 434977;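 active = calcium signal rise above buffer-control mean plus 5 SD in both duplicates, and also a hit in the primary screen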); conditions: Fluo-4 calcium flux, at 10 µM; hits give high values
# [13] = calcium flux inhibitors in TRPC4/5HT1a cells, confirmation, counter-screen for TRPC4 inhibitor project, cell-based, second counter screen, HEK293 TRPC4/5HT1a, Fluo-4 (AID 434978;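 active = primary screen active whose calcium signal fell more than 3 SD beyond the full-serotonin control mean in both duplicate plates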;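 for outcome: serotonin given first at submaximal then at maximal dose after compound preincubation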); conditions: Fluo-4 calcium flux, at 10 µM, serotonin added to trigger calcium flux; hits give high values
# [14] = test system: TRPC4 (mouse), co-expressed with 5HT1a in HEK293; test: calcium flux potentiators in TRPC4/5HT1a cells, confirmation, counter-screen for TRPC4 potentiator project, cell-based, second counter screen, HEK293 TRPC4/5HT1a, Fluo-4 (AID 434979); conditions: Fluo-4 calcium flux, at 10 µM, serotonin added at its EC20 dose; hits give high values
# [15] = calcium flux activation in mu-opioid HEK293 cells, confirmation, counter-screen for TRPC4 activator project, cell-based, HEK293 mu-opioid receptor line (AID 449723;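 active = hit in primary screen, with calcium signal over 5 SD above buffer well mean in both duplicates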;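 note: counter screen cells carry the mu-opioid receptor alone and lack TRPC4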); conditions: Fluo-4 calcium fluorescence, at 10 µM; hits give high values
# [16] = calcium flux enhancement in mu-opioid HEK293 cells, confirmation, counter-screen for TRPC4 allosteric potentiator project, cell-based, HEK293 mu-opioid receptor line (AID 449724;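 active = calcium signal rise more than 3 SD above the low-dose agonist control mean, in both duplicate plates and the primary screen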); conditions: Fluo-4 calcium flux, at 10 µM, compound added before EC20 DAMGO stimulus; hits give high values
SMILES,outcome [1],outcome [2],outcome [3],outcome [4],inhibition [5],outcome [6],outcome [7],outcome [8],outcome [9],outcome [10],outcome [11],outcome [12],inhibition [13],outcome [14],outcome [15],outcome [16],inhibition [6],outcome [13],inhibition [9]
C=C(C)Cn1c(SCC)nc2ccccc2c1=O,inactive,inactive,inactive,inactive,96% (active),inactive,inactive,inactive,inactive,inactive,inactive,inactive,21.3% (active),inactive,inactive,inactive,–,–,–
c1ccn2cc(C34CC5CC(CC(C5)C3)C4)nc2c1,inactive,inactive,inactive,inactive,69% (active),inactive,inactive,inactive,inactive,inactive,inactive,inactive,41.3% (active),inactive,inactive,inactive,–,–,–
Cc1cc(N2CCCCCC2)nc2ccccc12,inactive,inactive,inactive,inactive,87% (active),–,inactive,inactive,inactive,inactive,inactive,inactive,15.6% (active),inactive,inactive,inactive,55% (active),–,–
Cc1cccn2c(=O)c(/C=N/O)c(N3CCCC3)nc12,inactive,inactive,inactive,inactive,57% (active),–,inactive,inactive,inactive,inactive,inactive,inactive,35% (active),inactive,inactive,inactive,72% (active),–,–
CC(Oc1ccc(Cl)cc1Cl)c1nc(-c2ccccn2)no1 (centres undefined),inactive,inactive,inactive,inactive,89% (active),–,inactive,inactive,inactive,inactive,inactive,inactive,22.7% (active),inactive,inactive,inactive,53% (active),–,–
Cc1ccc(N(CC(=O)NC2CCCC2)C(=O)CNC(=O)c2cccs2)cc1F,inactive,inactive,inactive,inactive,70% (active),inactive,inactive,inactive,inactive,inactive,inactive,inactive,–,inactive,inactive,inactive,–,inactive,–
CCn1nc(C)c(CN2CCCC(CO)(Cc3cccc(Cl)c3)C2)c1C (centres undefined),inactive,inactive,inactive,inactive,90% (active),–,inactive,inactive,inactive,inactive,inactive,inactive,–,inactive,inactive,inactive,49% (active),inactive,–
CCCCNc1nc(-c2ccccc2)c(C(=O)OCC)cc1C#N,inactive,inactive,inactive,inactive,94% (active),inactive,inactive,inactive,inactive,inactive,inactive,inactive,15% (active),inactive,inactive,inactive,–,–,–
COc1cc2c(cc1OC)C(C)N(CCc1ccc(Cl)cc1)CC2 (centres undefined),inactive,inactive,inactive,inactive,75% (active),inactive,inactive,inactive,inactive,inactive,inactive,inactive,–,inactive,inactive,inactive,–,inactive,–
COc1ccc2c(c1)C=C(CN1CCC(CO)(CCc3ccccc3)CC1)CO2,inactive,inactive,inactive,inactive,102% (active),inactive,inactive,inactive,inactive,inactive,inactive,inactive,35.7% (active),inactive,inactive,inactive,–,–,–
Cc1oc(-c2ccc(Cl)cc2)nc1CN1CCC(C(=O)NCc2cccs2)CC1,inactive,inactive,inactive,inactive,79% (active),inactive,inactive,inactive,inactive,inactive,inactive,inactive,26.7% (active),inactive,inactive,inactive,–,–,–
N#CCCn1cc(CNCc2ccccc2)c(-c2cccc([N+](=O)[O-])c2)n1,inactive,inactive,inactive,inactive,65% (active),–,inactive,inactive,inactive,inactive,inactive,inactive,30.7% (active),inactive,inactive,inactive,36% (active),–,–
COC(=O)CSc1nnc2n(-c3ccc(OC)cc3)c(=O)c3c4c(sc3n12)CCCCC4,inactive,inactive,inactive,inactive,95% (active),inactive,inactive,inactive,inactive,inactive,inactive,inactive,23% (active),inactive,inactive,inactive,–,–,–
CC[n+]1c(/C=C/Nc2ccccc2)oc2ccc(OC)cc21,inactive,inactive,inactive,inactive,92% (active),inactive,inactive,inactive,–,inactive,inactive,inactive,34% (active),inactive,inactive,inactive,–,–,46.5% (active)
